Assay results taken from PubChem BioAssay (NCI).
About 83,000 compounds went through this panel and 20% of them were active in at least one assay; those are over-represented in the sample as a whole.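 Single-concentration screen, 48 h exposure, 96-well plates. Endpoint: percent growth. Below 10 = active.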 The source made the active and inactive calls.

system: HL-60(TB) leukemia; experiment: NCI-60 one-dose screen, 48 h (100 = growth as untreated, 0 = no growth, -100 = all killed); conditions: 10 µM unless noted

Structure (SMILES)	growth
COc1c(C)cnc(CSc2nc(-c3ccc(C)cc3)cn2-c2ccc(Cl)cc2)c1C	95.8% (inactive)
O=S(=O)(Nc1ccc(Br)c(Cl)c1)c1ccc(-c2cnc(C3CC3)o2)cc1	-4.27% (active)
COc1cc(-c2nc3sccn3c2-c2ccnc(NCCCNS(=O)(=O)c3ccc(F)cc3)n2)ccc1F	64.9% (inactive)
COc1ccc(OC)c(/C=C/c2nc(SCc3ccccc3)n(-c3ccc(Cl)cc3)n2)c1	1.31% (active)
CCNCCNc1cc(-c2ccc(C(F)(F)F)cc2)c(C#N)c2nc3ccccc3n12	-65.9% (active)
[2H]c1cc2c(c([2H])c1F)/C(=C/c1[nH]c(C)c(C(=O)NCCN(CC)CC)c1C)C(=O)N2	4.9% (active)
C=C1C(=O)O[C@H]2[C@H]1CC/C(COC(=O)NCc1cn(C)c3ccccc13)=C\CC[C@@]1(C)O[C@@H]21	-48.5% (active)
O=C(c1ccc(N2CCOCC2)cc1[N+](=O)[O-])N1CCOCC1	133% (inactive)
Cc1ccc2c(C3C(C#N)=C(N)Oc4cc5ccccc5cc43)cc(=O)oc2c1 (stereo not given)	-14.2% (active)
COc1cc(OC)c(/C=C/c2ccc3ccccc3[n+]2C)c(OC)c1	-29.5% (active)
O=c1ccn2c(n1)OC1CC2OC1COC(c1ccccc1)(c1ccccc1)c1ccccc1 (stereo not given)	89.2% [100 µM] (inactive)
NNC(=O)c1ccc(-n2nc(-c3ccccc3)c3ccccc32)cc1	93% (inactive)
COc1cnc2c(c1)C(=O)c1c-2n(CCCNC2=NCCS2)c(=O)c2cc(F)ccc12	-45.5% (active)
Cc1ccc(/C(=N\N=C(N)N)c2ccccc2)cc1	-41.6% (active)
CCN(CC)C(CC(=O)c1ccccc1)C(=O)c1ccccc1 (stereo not given)	63.5% (inactive)
Nc1nc(SCC2(CCl)COC2)c2[nH]cnc2n1	105% (inactive)
CCN(CC)c1nc(SCC(=O)Nc2nc3ccc(C)cc3s2)nc(-c2ccccc2)c1C#N	96.5% (inactive)
O=C(NC(=S)Nc1ccc(Cl)cc1)c1ccccc1	60.5% (inactive)
COc1ccc(Nc2nc(NCc3ccccc3)c3ccccc3n2)cc1	89.5% (inactive)
c1ccc2c(c1)Oc1ccccc1C2C1c2ccccc2Oc2ccccc21	99.4% (inactive)

Structure (SMILES)	growth
COc1cccc(OC)c1OC(=O)c1ccccc1	110% (inactive)
C/C(=C(/c1ccc(O)cc1)c1ccc(OCCN(C)C)cc1)c1ccccc1	76% (inactive)
C=C1C(=O)O[C@H]2[C@H]1CC/C(Cn1cc(Cn3ccc4ccccc43)nn1)=C\CC[C@@]1(C)O[C@@H]21	-48.5% (active)
CN1C(=O)/C(=C/c2ccc(C(=O)Nc3ncc(Cc4ccccc4Cl)s3)cc2)SC1=S	73.1% (inactive)
CC(=O)Nc1ccc(Cl)cc1Cl	109% (inactive)
Oc1ccc(Cl)cc1-c1cc(-c2ccc(Cl)cc2)n[nH]1	60.4% (inactive)
CN1CCN(Cc2ccc(NC(=O)c3cncc(C#Cc4cnc(N)c5ccc(C#N)cc45)c3)cc2C(F)(F)F)CC1	-17% (active)
Nc1ccccc1C#Cc1ccccc1C#Cc1ccc(OCCCCCCOc2ccc(C#Cc3ccccc3C#Cc3ccccc3N)cc2)cc1	110% (inactive)
COc1ccc2[nH]cc(/C=C3/C(=O)Nc4ccc(F)cc43)c2c1	96.6% (inactive)
NS(=O)(=O)c1ccc(Nc2nc3n[nH]c(Nc4ccccc4)c3c(=O)[nH]2)cc1	101% (inactive)
C=C(c1ccc(N(C)C)cc1)c1ccc(N(C)C)cc1	-6.12% (active)
CCCCCCCCCCCCSC1=CC(=O)C=CC1=O	-32.3% (active)
CCCCCCCCCCCCCCCCCCOc1ccccc1CC(=O)NCC[N+]1(C)CCCCC1	41.8% (inactive)
CCCCCCCCCCC(C(O)c1ccccc1)N1CCCCC1 (stereo not given)	-28.5% (active)
COc1ccc(-c2cnoc2-c2cc(OC)c3c(c2)OCCO3)cc1	-27.4% (active)
O=C(Nc1ncc(Cc2cc(Cl)ccc2Cl)s1)c1cccs1	86.1% (inactive)
COc1ccc(C2CC(c3ccc(OC)c(OC)c3)=NN2C(=O)c2cc(OC)c(OC)c(OC)c2)c(OC)c1 (stereo not given)	84% (inactive)
CN(C)c1nc(N)nc(Cn2c(-c3nonc3N)nc3ccccc32)n1	94.2% (inactive)
CCOC(=O)c1c[nH]n2c(=S)ncnc12	91.2% (inactive)
Cc1[nH]c(C(=O)Nc2ccc(C(=O)NCCN)cc2OC(C)C)c(Cl)c1Cl	-21.3% (active)
